Assay results reported in PubChem BioAssay (NCI).
Compounds without any hit were thinned out: in the full panel of roughly 79,000, 15% have a hit. Values without a mark were called inactive. Calls of active or inactive are those of the source. No stated cut-off is given here; in the data, active means growth inhibition above about 70%; inactive means the rest.

How the values were obtained:
[1] = NCI Yeast Anticancer Drug Screen. Data for the rad50 strain (AID 155);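 further: 0% = growth of vehicle-only cultures of the same strain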; conditions: S. cerevisiae rad50 strain growth inhibition; at 50.0 µM; hits give high values
How it was run: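 Readout: growth inhibition relative to vehicle-treated cultures. Compound exposure was carried out in a genetically defined yeast strain deficient in DNA damage repair.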

[2] = NCI Yeast Anticancer Drug Screen. Data for the mec2-1 strain (AID 157); conditions: S. cerevisiae mec2-1 strain, at 50.0 µM, hits give high values
How it was run: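 Mutant yeast (mec2-1) grown with compound; growth inhibition relative to vehicle control reported.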

[3] = NCI Yeast Anticancer Drug Screen. Data for the sgs1 mgt1 strain (AID 161);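 further: 0% = growth of cultures given vehicle only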; conditions: S. cerevisiae sgs1 mgt1 strain, at 50.0 µM, hits give high values
How it was run: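 Growth of a repair-deficient yeast mutant was monitored after compound treatment and expressed as inhibition relative to vehicle-treated cultures.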

[4] = NCI Yeast Anticancer Drug Screen. Data for the cln2 rad14 strain (AID 165);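 further: 0% = growth equal to vehicle treated cultures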; conditions: S. cerevisiae cln2 rad14 strain, at 50.0 µM, hits give high values
How it was run: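 Readout is yeast growth inhibition versus vehicle-treated controls, using a strain with cln2 and rad14 alterations exposed to compound.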

[5] = NCI Yeast Anticancer Drug Screen. Data for the bub3 strain (AID 167); conditions: S. cerevisiae bub3 mutant strain, at 50.0 µM, hits give high values
How it was run: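 Readout: yeast growth inhibition, expressed relative to vehicle-only wells. The test organism is a mutant strain from a panel with lesions in DNA repair or checkpoint genes.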

[6] = NCI Yeast Anticancer Drug Screen. Data for the mlh1 rad18 strain (AID 175); conditions: S. cerevisiae mlh1 rad18 strain growth inhibition; at 50.0 µM; hits give high values
How it was run: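 Genetically defined yeast (DNA repair-deficient) exposed to compounds; growth inhibition determined relative to vehicle.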

| Compound | growth inhibition [1] | growth inhibition [2] | growth inhibition [3] | growth inhibition [4] | growth inhibition [5] | growth inhibition [6] |
| --- | --- | --- | --- | --- | --- | --- |
| COc1cc(C(O)C2(c3ccc(O)c(OC)c3)NC(=O)NC2=O)ccc1O (stereo unspecified) | -22.2% | 16.3% | -9.35% | -16.9% | 35.2% | -14.3% |
| O=C1CN(c2ccccc2)CC(=O)N2Cc3ccccc3CN12 | -4.05% | 1.2% | 9.8% | 17.1% | 16.7% | 14.7% |
| Nc1ccc(S(=O)(=O)Nc2nccs2)cc1 | -0.6% | -17.2% | -3.7% | 6.05% | -1.85% | -3.4% |
| CC(C)SC1SCC2C(=O)N(C)C3(CC3C)C(=O)OCC(NC(=O)c3nc4ccccc4cc3O)C(=O)NC(C)C(=O)N(C)C1C(=O)N(C)C1(CC1C)C(=O)OCC(NC(=O)c1nc3ccccc3cc1O)C(=O)NC(C)C(=O)N2C (stereo unspecified) | 70.4% (active) | 68% | 78% (active) | 73.8% (active) | 78.8% (active) | 81.2% (active) |
| O=C(O)Cc1[nH]c(=O)[nH]c(=O)c1CCl | -27.9% | -7.75% | -10.1% | -1.3% | -19.2% | -18.1% |
| O=C1Nc2ccccc2/C1=N/N=P(c1ccccc1)(c1ccccc1)c1ccccc1 | -10.2% | 0.35% | 10.1% | 2.4% | -5.8% | -5.15% |
| CC1OC(OC2C(Oc3cc(O)c4c(=O)cc(-c5ccc(O)cc5)oc4c3)OC(CO)C(O)C2O)C(O)C(O)C1O (stereo unspecified) | -6.15% | 5.75% | -14.2% | -19.9% | 6.35% | -7.65% |
| Cc1cc2cc(Cl)ccc2nc1C(=O)c1ccccc1 | -5.75% | -24.4% | -3.3% | 17.7% | -6.65% | -18.7% |
| O=C1c2cccnc2-c2ncccc21 | 16.3% | 0.55% | -1.35% | 9.8% | 5.4% | 24.1% |
| c1ccc2c(c1)SCCCSCCCS2 | -4.35% | -4.6% | -5.45% | -9.4% | 9.15% | -11.4% |
| O=C(CCBr)NC(=O)OC/C=C\c1ccccc1 | 7.7% | 34.8% | 12.2% | 8% | 5.1% | 15.2% |
| Cc1nc2c(N)cc(Cl)cc2[nH]1 | 13.2% | 13.3% | 19.6% | 8.25% | -7.3% | 7.75% |
| CC12CCC(=O)C=C1CCC1C2C(=O)CC2(C)C1CCC2(O)C(=O)Cn1cc(F)c(=O)[nH]c1=O (stereo unspecified) | 12.1% | 9.5% | 32.8% | 11.9% | -1.25% | 6.5% |
| CCCCCC[n+]1ccc(C(=O)c2ccccc2)cc1 | 34.9% | -5.8% | 19.9% | 7.9% | 0.45% | 32.6% |
| O=C(O)CCCCc1ccc2ccccc2c1 | 4% | 15.4% | 16.4% | 29.2% | 5.95% | 26.8% |
| Cc1ccc(NC(=O)OCC2CC3C=CC2C3)cc1 (stereo unspecified) | 95.5% (active) | 98.8% (active) | 99% (active) | 96.3% (active) | 95.2% (active) | 97.7% (active) |
| CCOC(=O)C1=CC(=O)CC(C)(C)O1 | -2.6% | 7.55% | -1.65% | -5.75% | -0.8% | 1.95% |
| CC(=O)SC1CC2CCC1C2 (stereo unspecified) | 0.75% | -18.2% | -17.4% | 9.95% | -19.7% | 15.7% |
| COc1ccc(COC(=O)Nc2cccc(Cl)c2C)cc1 | -1.2% | 8.95% | 14.8% | -25.7% | -8.85% | -3.2% |
| CSc1ccc(NC(=O)Oc2ccc(NC(C)=O)cc2)cc1 | 8.55% | -0.95% | 6.05% | 14.4% | 22.8% | 4.45% |
| CC1CNC(=S)O1 (stereo unspecified) | -18.2% | -15.5% | 5.05% | -7.05% | -32.1% | -16.7% |

| Compound | growth inhibition [1] | growth inhibition [2] | growth inhibition [3] | growth inhibition [4] | growth inhibition [5] | growth inhibition [6] |
| --- | --- | --- | --- | --- | --- | --- |
| O=C(Nc1nc(=S)[nH][nH]1)C(=O)C1C(=O)Nc2ccccc2S1=O (stereo unspecified) | 3.45% | -10.8% | -4.2% | 4% | -20.9% | -0.6% |
| Cc1c(Cl)cccc1NC(=O)Oc1ccccc1Cc1ccccc1 | -0.8% | 43.1% | 40% | -2.7% | 67.5% | 52.2% |
| CCCCCCCCCCCCCCCCCCNC(=O)N(C)Cc1ccccc1 | 17.5% | 1.65% | -0.65% | -4.75% | -1% | -8.05% |
| CCc1nc(N)nc(N)c1-c1ccc(Cl)c(N=CN(C)C)c1 | 31.8% | 23.1% | 26.9% | 29.8% | 16.6% | 51.5% |
| O=C(NNC(=O)c1ccncc1)c1ccncc1 | -22.9% | 1.2% | -9.45% | -30.3% | -2.4% | -23.9% |
| O=C(NC(=O)c1ccc(F)c(Cl)c1)NC1CC1 | 6.3% | -1.15% | 12% | 14.2% | 9.25% | 5.3% |
| COC1(OC)CC2C(=O)N(Cc3ccccc3)C1C(S(=O)(=O)c1ccccc1)C2S(=O)(=O)c1ccccc1 (stereo unspecified) | 27.6% | 29.5% | 45.5% | -31.7% | 50.2% | 64.8% |
| O=C(O)Cn1ccc(=O)c2ccc([N+](=O)[O-])cc21 | 35.7% | 15.2% | 13.7% | 26.9% | 23.8% | -47.5% |
| CCOCCOCCOC12C(=O)C(Cl)=C(Cl)C(=O)C13C1CC2C(Cl)C13 (stereo unspecified) | 99.4% (active) | 99.5% (active) | 98.9% (active) | 98% (active) | 98.7% (active) | 98.2% (active) |
| NCC1CCCCO1 (stereo unspecified) | 7% | 5.1% | 14.2% | -4.1% | -16.7% | -4.65% |
| CC(=O)[C@H]1C[C@@H](CC(=O)O)C1(C)C | -0.55% | -11.8% | -10.6% | -6% | -3.25% | -3.15% |
| C[N+]([O-])(C/C=C/c1ccccc1)c1ccccc1 (stereo unspecified) | -3.25% | -2.3% | -2.65% | 5.45% | -29.1% | -2.7% |
| CCN(CC)CCN(N)CCN(CC)CC | 20.6% | -24.8% | -1.2% | -1.5% | -44.2% | -17.2% |
| O=C(O)c1cc(-c2cccs2)c(C(=O)O)s1 | -4.2% | 5.35% | -18.2% | -19.1% | -11.1% | 2.1% |
| O=C(NCCCCCCNC(=O)NCc1ccc(Cl)c(Cl)c1)NCc1ccc(Cl)c(Cl)c1 | 13.6% | 4% | -3.8% | -3.8% | -1.9% | 16.9% |
| CCCCCCNCc1cc(CNCCCCCC)c(O)c(CNCCCCCC)c1 | 4.5% | 15.4% | 18.4% | -2.4% | 1.4% | 29.6% |
| CN1C(=S)CSc2ccccc21 | -8.5% | -4% | -11.3% | 26% | -9.75% | 1.85% |
| CSc1nc2c(c(O)c(C)c(=O)n2C2OCC(OC(C)=O)C(OC(C)=O)C2OC(C)=O)c(=O)n1C (stereo unspecified) | 10.6% | -26.5% | -15.7% | 2.9% | 2.2% | -1.3% |
| COC(=O)c1ccc(/C2=c3\cc/c([n-]3)=C(\c3ccc(C(=O)OC)cc3)c3ccc([n-]3)/C(c3ccc(C(=O)OC)cc3)=c3/cc/c([n-]3)=C(\c3ccc(C(=O)OC)cc3)c3ccc2[n-]3)cc1.[Mn] | 14.8% | 23.1% | 12.5% | -3.65% | -4.55% | 53.7% |
| [N-]=[N+]=Nc1ccccc1-c1ccccc1[N+](=O)[O-] | 35% | -6.3% | 40.3% | 0.4% | -6.4% | 28.6% |
